From article PMC4552634, “A New Set of Chemical Starting Points with Plasmodium falciparum Transmission-Blocking Potential for Antimalarial Drug Discovery” (PLoS ONE, 2015)
Hit rate of the full screen: of about 13,000 compounds, about 3,200 (25%) showed an effect of 50% or more. The list shows a part of the results.

Test system: P. falciparum stage V gametocytes
Parameters: BacTiter-Glo ATP luminescence viability of purified stage V gametocytes in 384-well plates, per cent inhibition versus DMSO
Settings: 48 h, 5 µM; inhibitor

SMILES	% Inhibition [%]
CSc1ccc(NC(=O)Nc2cc(C)nc3ccccc23)cc1 [TCMDC-139394]	23.44
COC(=O)c1ccc(OCC(O)CO)cc1O (stereo not drawn) [TCMDC-123463]	4.056
O=C(Nc1ccc(-c2cccc(-c3nc4ccccc4[nH]3)c2)cc1)Nc1ccc2c(c1)OCO2 [TCMDC-133168]	-6.536
CC(=O)Nc1cccc(C(=O)Nc2cccc(-c3ccc(-c4nc5cc(F)ccc5[nH]4)s3)c2)c1 [TCMDC-132142]	5.899
Cc1[nH]c2cc(F)ccc2c1C1=CCN(CCCCC2(C)C(=O)Nc3ccccc32)CC1 (stereo not drawn) [TCMDC-141003]	-43.4
CCOc1ccc(-c2nonc2NC(=O)c2ccc(Cl)cc2)cc1OCC [TCMDC-125210]	29.52
Cc1c(OC(C)C)nc2ccccc2c1C(=O)N[C@H](c1cccc(F)c1)C1CC1 [TCMDC-135994]	-18.71
C#CCCOc1ccc2ccccc2c1CNCCCCCCNCc1c(OCCC#C)ccc2ccccc12 [TCMDC-137832]	106.3
CCCCNC(=O)[C@H](Cc1ccccc1)NC(=O)c1ccc(O)c(-c2ccc(Cl)c(Cl)c2)c1 [TCMDC-140840]	16.49
O=S(=O)(Nc1cccc(CCN2CCCCC2CCN2CCCC2)c1)c1ccc2ccccc2c1 (stereo not drawn) [TCMDC-134091]	64.43
Cc1cccc2[nH]c(-c3cccc(-c4ccc(NC(=O)CCc5cnc[nH]5)cc4)c3)nc12 [TCMDC-132159]	-12.17
CCN(CC)CCN(Cc1ccc(-c2ccc(C(F)(F)F)cc2)cc1)C(=O)Cn1c(CCc2cc(F)c(F)cc2F)nc(=O)c2ccccc21 [TCMDC-140949]	56.5
CCN1CCN(CCNc2c3ccccc3nc3ccccc23)CC1.Cl [TCMDC-137545]	85.19
CN(C)CCN(Cc1ccccc1)c1ccc([N+](=O)[O-])cc1C(F)(F)F [TCMDC-135372]	16.64
CCc1cn2c3c(cc(C(=O)N[C@@H](Cc4cccc(Cl)c4)[C@H](O)CNC4CC4)cc13)N(C)S(=O)(=O)CC2 [TCMDC-135648]	29.4
C[C@H](NC(=O)c1c(CN2CCC(N3CCCCC3=O)CC2)c(-c2cccs2)nc2ccccc12)C1CCCCC1 [TCMDC-141620]	-63.06
CC(C)(C)OC(=O)Nc1cccc(-c2csc(N=C(N)N)n2)c1 [TCMDC-139458]	-7.948
CC(=O)Nc1nc(-c2ccccc2)[nH]c1C(N)=O [TCMDC-131311]	-1.405
CC(C)=CCN1CCC(C(=O)Nc2ccc(-c3nc4ccccc4[nH]3)cc2)CC1 [TCMDC-124613]	-52.31
CC[C@H]1CN2CC[C@@H]1C[C@H]2[C@H](O)c1cc(N2CCOCC2)nc2ccc(OC)cc12 [TCMDC-141416]	-92.7
O=C(Nc1ccc(C(=O)Oc2ccc(-c3ccccc3)cc2)cc1)N[C@@H](Cc1ccc(O)cc1)C(=O)NC1CCN(Cc2ccc(O)cc2)C1 (stereo partly drawn) [TCMDC-135361]	-42.48
CCN(CC)CCNc1ccc(Nc2ccnc3cc4ccccc4cc23)cc1 [TCMDC-123498]	93.37

SMILES	% Inhibition [%]
COc1ccc2nccc([C@@H](O)CN3CCC(NCc4ccc(OC)c(NC(C)=O)c4)CC3)c2c1 [TCMDC-141564]	-24.43
COc1ccc2nccc([C@@H](O)CN3CCC(NCc4cc5cccc6c5n(c4=O)CCC6)CC3)c2c1 [TCMDC-140735]	-18.38
O=C(NC1CCN(Cc2ccc3c(c2)OCCO3)CC1)c1ccc(-c2cccc(Cl)c2)s1 [TCMDC-134338]	2.147
COc1ccc(N2CCN(c3nc(N)c4cc(OC)c(OC)cc4n3)CC2C)cc1 (stereo not drawn) [TCMDC-131887]	-85.18
CCN(CCNc1nc(NCCc2cnc[nH]2)nc(N(CCC#N)Cc2ccccc2)n1)c1cccc(C)c1 [TCMDC-139258]	-10.46
CCCCCCn1c(Sc2ccc(C#N)c([N+](=O)[O-])c2)nnc1-c1ccc(N(C)C)cc1 [TCMDC-135618]	23.6
COc1cc2ccccc2cc1CCNCCCCNCCc1cc2ccccc2cc1OC [TCMDC-137944]	108
CS(=O)(=O)c1ccc(-c2nc(NCC3CCCCC3)cc(C(F)(F)F)n2)cc1 [TCMDC-138597]	3.227
CC(=O)Nc1ccc(S(=O)(=O)Nc2ccc(Nc3nc(C)cc(N4CCCCC4)n3)cc2)cc1 [TCMDC-124950]	-6.943
CN(Cc1cccc(O)c1)C1CCN(c2cc(NC(=O)c3cccc(F)c3)ccn2)CC1 [TCMDC-134962]	-30.72
O=c1ccc2ccc(F)c3c2n1CC3CN1CCC(NCc2cccc(-c3ccccc3F)c2)CC1 (stereo not drawn) [TCMDC-134405]	-31.68
Cc1ccc(C(=O)Nc2ccc(Cl)c(N3CCN(CCc4ccccc4)CC3)c2)cc1 [TCMDC-133536]	-30.75
CN1CCN(CC(=O)Nc2ccc(-c3cccc(-c4nc5ccc(C(F)(F)F)cc5[nH]4)c3)cc2)CC1 [TCMDC-136981]	72.32
O=C(/C=C/c1ccc(Cl)c(Cl)c1)NCCCCCCN1CCN(C(=O)Nc2cc(F)cc(F)c2)CC1 [TCMDC-135832]	-49.78
COc1ccc(S(=O)(=O)NC2CCN(CCCOc3ccnc4cc(Cl)ccc34)C2)cc1OC (stereo not drawn) [TCMDC-136146]	-25.22
O=C(NCc1ccco1)c1ccc(S(=O)(=O)c2ccc(Cl)cc2)cc1 [TCMDC-124393]	65.45
O=C(Nc1ccc(OC2CCN(Cc3ccc(F)cc3)C2)c(Cl)c1)c1ccc(F)cc1 (stereo not drawn) [TCMDC-133763]	12.34
Cc1cc(Nc2cccc(C#N)c2)nc(Nc2ccccc2C)n1 [TCMDC-133471]	-8.734
Cc1noc(C)c1-c1cccc(C(=O)NC2CCN(CCNC(=O)C(c3ccccc3)c3ccccc3)CC2)c1 [TCMDC-133354]	85.49
CN(Cc1cccc(O)c1)C1CCCN(c2cc(NC(=O)c3ccc(F)cc3)ccn2)C1 (stereo not drawn) [TCMDC-134960]	-31.52
CO/C(=C\C=C\c1cc2cc(Cl)c(Cl)cc2[nH]1)C(=O)NCCCN1CCN(c2ccc(OC)cc2)CC1 [TCMDC-139175]	-57.04
Cc1cc(NCC2CCN(CC3CCCCC3)C2)nc(Nc2ccc(Br)cc2)n1 (stereo not drawn) [TCMDC-137024]	-11.33

SMILES	% Inhibition [%]
CCNc1cc(C(=O)N[C@@H](Cc2ccccc2)[C@H](O)CNC(C)(C)Cc2ccccc2)cc(N2CCCC2=O)c1 [TCMDC-134567]	5.299
CCOc1c(Br)cc(Br)cc1CNCCCCNc1nc2ccccc2[nH]1 [TCMDC-139968]	0.6072
COc1ccc2nccc([C@@H](O)CN3CCC(NC(=O)c4cc5c(F)cc(F)cc5[nH]4)CC3)c2n1 [TCMDC-134945]	-17.57
CCCCCCn1c(Sc2ccc(C#N)c([N+](=O)[O-])c2)nnc1-c1ccc(Cl)cc1 [TCMDC-135599]	28.19
N#Cc1ccc2c(c1)CN(CCC1CCC(NC(=O)c3cc4cc(OC(F)(F)F)ccc4[nH]3)CC1)CC2 (stereo not drawn) [TCMDC-139160]	23.56
O=C(Nc1cncc(NC(=O)c2ccc(Cl)c(Cl)c2)c1)c1ccc(Cl)c(Cl)c1 [TCMDC-134576]	-22.28
COc1ccc(NC(=O)c2ccc(Br)c(C)c2)cc1N1CCN(CCCCc2ccccc2)CC1 [TCMDC-139035]	-7.283
Cc1ccccc1Oc1nc2ccccc2nc1SCC(=O)NC(C)C [TCMDC-124733]	-10.37
Cc1csc2nc(-c3ccccn3)nc(Nc3ccc4ncsc4c3)c12 [TCMDC-138923]	100.3
Nc1ccc2nc(C=Cc3ccc(Cl)cc3)[nH]c2c1 [TCMDC-123608]	-19.77
CCCCCCc1c(C)[nH]c2cc(OC)ccc2c1=O [TCMDC-138010]	73.98
N[C@@H](Cc1ccc(O)cc1)C(=O)NC(c1ccccc1)c1c(O)ccc2ccccc12 (stereo partly drawn) [TCMDC-141232]	9.479
C=CCOC(=O)N1CCC(CNCc2ccc(-c3cccc(-c4nc5cccc(C)c5[nH]4)c3)cc2)C1.O=C(O)C(F)(F)F (stereo not drawn) [TCMDC-133039]	9.6
CC(O)C1CCCCN1C(=O)c1ccc(-c2cccc(-c3nc4cc(F)ccc4[nH]3)c2)cc1 (stereo not drawn) [TCMDC-132333]	18.43
O=C1Nc2cccc3c2C1(CCCCN1CCC(c2c[nH]c4cc(C(F)(F)F)ccc24)CC1)CCC3 (stereo not drawn) [TCMDC-140465]	121.5
CCCOc1cccc(C(=O)N[C@@H](Cc2ccccc2)[C@H](O)CNCc2cccc(OC)c2)c1 [TCMDC-136707]	12.44
CCCCCCn1c(Sc2ccc(C#N)c([N+](=O)[O-])c2)nnc1-c1ccc(OC)cc1 [TCMDC-135604]	12.04
CCCCCCN1CCC(NCc2ccc(CN(C)C)cc2)CC1 [TCMDC-141662]	16.26
Cc1ccc(C(=O)Cn2nc(-c3ccc(C)c(S(=O)(=O)N4CCCCC4)c3)ccc2=O)cc1 [TCMDC-124714]	32.41
c1ccc2c(NCCCCCCCCNc3ccnc4ccccc34)ccnc2c1 [TCMDC-137751]	124.8
CCOC(=O)c1cc(C(=O)OC)c2ccccn12 [TCMDC-124299]	4.818
Cc1cc(C2CCN(CCCCNC(=O)c3ccc(-c4ccc(C#N)cc4)cc3)CC2)c(C)cc1O [TCMDC-138817]	-58.22
